Laboratory results published in PubChem BioAssay (NCI).
Values joined by “and” are separate entries in the source; they are usually repeats but may differ in a detail not shown here. Identical values can stand only once. This is part of a sample that, as a whole, favours compounds with a hit. Of some 83,000 tested, about 20% had one in any assay.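 Compound tested at a single concentration for 48 hours in 96-well plates; a percent growth value below 10 was scored as active.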 A number with no mark means an inactive call. Active and inactive are the calls of the source.

Tested on: MDA-MB-468 breast
Experiment: NCI-60 one-dose screen, 48 h (100 = growth as untreated, 0 = no growth, -100 = all killed)
Conditions: 10 µM unless noted

Row | Structure (SMILES) | growth
1 | COc1ccc(/C=C(/C2=NCCN2)n2ccc3ccccc32)cc1 | 89.6%
2 | N#C/C(=C\c1ccc(Br)cc1)c1cc2ccccc2[nH]1 | 82.8%
3 | CC(=O)Cc1ccccn1 | 120%
4 | CN1CCN(Cc2ccc(NC(=O)c3cncc(C#Cc4cnc5[nH]ncc5c4)c3)cc2C(F)(F)F)CC1 | 40%
5 | Cc1ccc(C)c(/C=C2\CN(C(=O)OC(C)(C)C)C/C(=C\c3cc(C)ccc3C)C2=O)c1 | 57.3%
6 | C=CCCCCCCCCCOC(C)=O | 105%
7 | CC(C)[C@]12O[C@H]1[C@@H]1O[C@]13[C@]1(O[C@H]1C[C@H]1C4=C(CC[C@@]13C)C(=O)OC4)[C@@H]2OC(=O)CN(C)C | -55.2% (active)
8 | CC(C)=CCC[C@](C)(O)[C@H]1CC[C@]2(C)[C@@H]1CC[C@@H]1[C@@]3(C)C/C(=C/c4cccc([N+](=O)[O-])c4)C(=O)C(C)(C)[C@@H]3CC[C@]12C | 84.3%
9 | NC1=NC2(CCCC2)N(c2ccc(S(=O)(=O)Nc3nccs3)cc2)C(N)=N1 | 90.7%
10 | O=S(=O)(O)c1ccc(O)c2ccccc12 | 104%
11 | CC(=O)[C@@H]1CC[C@]2(COS(=O)(=O)c3ccc(C)cc3)CC[C@]3(C)[C@H](CC[C@@H]4[C@@]5(C)CCCNC(C)(C)[C@@H]5CC[C@]43C)[C@@H]12 | 20.2%
12 | CS(=O)(=O)Nc1ccc(Nc2c3ccccc3nc3cc(N)ccc23)cc1 | -52.9% (active)
13 | OCCN1CCN(CCO)CC1 | 107% and 103% and 105%
